Measured values reported in PubChem BioAssay (NCATS).
Where “and” joins values, the source holds several entries; their conditions need not be identical. Equal values may be shown once. Results filed as inconclusive are left out. Calls of active or inactive are those of the source. Unless noted, calls come from the whole dose curve.

Target: DNA dC->dU-editing enzyme APOBEC-3G (Homo sapiens) (UniProt Q9HC16)
Test: qHTS for inhibitors of Vif-A3G interactions: Validation (AID 588379; active = well fitted inhibition curve with a large enough effect; note: 0% is about no effect)
Details: Vif-A3G protein interaction assay; series mostly up to 46.1 µM; activity change, negative = inhibition: at the top concentration
How it was run: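 Yellow fluorescence (Ex 488, Em 500-530) of Vif-coexpressing HeLa A3G-eYFP cells, scanned by Acumen cytometer, reports blocked A3G degradation. Cells plated at 700/well overnight at 37 deg C before compound addition, then a further overnight compound incubation at 37 deg C.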

DNA dC->dU-editing enzyme APOBEC-3G (Homo sapiens), sequence (Q9HC16 whole entry, looked up): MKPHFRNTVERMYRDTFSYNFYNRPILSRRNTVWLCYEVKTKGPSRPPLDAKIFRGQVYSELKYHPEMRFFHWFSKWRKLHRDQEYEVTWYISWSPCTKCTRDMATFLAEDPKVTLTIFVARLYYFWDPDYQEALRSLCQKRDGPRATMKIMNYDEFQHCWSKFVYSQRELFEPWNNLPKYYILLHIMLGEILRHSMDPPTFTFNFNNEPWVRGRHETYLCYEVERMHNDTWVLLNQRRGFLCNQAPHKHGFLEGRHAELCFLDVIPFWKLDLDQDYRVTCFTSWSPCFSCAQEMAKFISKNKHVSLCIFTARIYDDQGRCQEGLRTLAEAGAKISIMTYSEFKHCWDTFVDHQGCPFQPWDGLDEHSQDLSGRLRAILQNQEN

| SMILES | activity change, negative = inhibition | outcome |
| --- | --- | --- |
| CN(C)CCCN1c2ccccc2CCc2ccc(Cl)cc21 | -1.52% (inactive) |  |
| CN1CCC(=C2c3ccccc3C=Cc3ccccc32)CC1 | -0.736% (inactive) |  |
| OCCN(CCO)c1nc(N2CCCCC2)c2nc(N(CCO)CCO)nc(N3CCCCC3)c2n1 | 1.45% (inactive) |  |
| CNCCCC12CCC(c3ccccc31)c1ccccc12 | -2.61% (inactive) |  |
| O=C1N(c2ccccc2)c2ccccc2C1(Cc1ccncc1)Cc1ccncc1 | -0.0212% (inactive) |  |
| Cc1cc(C(C)(C)C)c(O)c(C)c1CC1=NCCN1 | -3.75% (inactive) |  |
| COc1ccc(CCN(C)CCCC(C#N)(c2ccc(OC)c(OC)c2)C(C)C)cc1OC (stereo not drawn) | -2.19% (inactive) |  |
| CN1CCC(=C2c3ccccc3CC(=O)c3sccc32)CC1 | -1.93% (inactive) |  |
| Nc1c2c(nc3ccccc13)CCCC2 | -2.42% (inactive) |  |
| C[C@](N)(Cc1ccc(O)c(O)c1)C(=O)O | 4.59% (inactive) |  |
| CN1CCN(C2=Nc3cc(Cl)ccc3Nc3ccccc32)CC1 | 0.575% (inactive) |  |
| COc1cc2nc(N3CCN(C(=O)c4ccco4)CC3)nc(N)c2cc1OC |  | inactive |
| COC(=O)Nc1nc2ccc(C(=O)c3cccs3)cc2[nH]1 | -2.39% (inactive) |  |
| CN(C)C(=O)C(CCN1CCC(O)(c2ccc(Cl)cc2)CC1)(c1ccccc1)c1ccccc1 | -2.81% (inactive) |  |

Target: Estrogen receptor (Homo sapiens) (UniProt P03372)
Sequence (P03372 whole entry, looked up): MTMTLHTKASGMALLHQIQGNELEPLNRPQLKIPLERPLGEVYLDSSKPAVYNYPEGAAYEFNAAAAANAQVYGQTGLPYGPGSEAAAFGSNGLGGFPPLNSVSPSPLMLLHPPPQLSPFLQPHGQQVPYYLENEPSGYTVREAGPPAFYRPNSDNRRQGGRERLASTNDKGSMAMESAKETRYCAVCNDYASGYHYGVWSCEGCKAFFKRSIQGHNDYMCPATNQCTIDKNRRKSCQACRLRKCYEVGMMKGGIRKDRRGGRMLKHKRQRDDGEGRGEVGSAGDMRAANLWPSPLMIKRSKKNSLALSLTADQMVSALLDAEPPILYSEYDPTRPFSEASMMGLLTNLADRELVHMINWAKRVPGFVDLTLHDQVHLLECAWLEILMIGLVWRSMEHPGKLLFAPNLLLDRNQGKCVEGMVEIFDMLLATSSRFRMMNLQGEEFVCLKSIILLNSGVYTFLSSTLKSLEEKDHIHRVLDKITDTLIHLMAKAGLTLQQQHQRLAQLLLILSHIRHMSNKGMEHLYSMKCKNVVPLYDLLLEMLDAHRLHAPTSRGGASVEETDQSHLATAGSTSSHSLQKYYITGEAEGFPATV
Test: qHTS assay for small molecule antagonists of estrogen receptor alpha signaling (AID 588513; active = well fitted curve in the direction sought with a large enough effect in the signal ratio, with a control signal flat, not every such curve was filed as active; the % refers to the signal ratio; note: % is set by controls: 0 for no effect and ±100 for the full control effect)
Details: ER-alpha-UAS-bla HEK293, beta-lactamase ratio, antagonist mode; series mostly up to 76.9 µM; activity, negative = inhibition: at the top concentration
How it was run: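 ER-alpha-UAS-bla GripTite HEK 293 cells in 2% charcoal/dextran-treated FBS medium; compounds titrated (1:2, duplicate), then stimulated with 0.5 nM 17-beta-estradiol for 18 h at 37C. CCF4 beta-lactamase fluorescence; Hill-fit IC50 and efficacy.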

| SMILES | activity, negative = inhibition |
| --- | --- |
| Cc1ccc(-c2cc(C(F)(F)F)nn2-c2ccc(S(N)(=O)=O)cc2)cc1 | -24% (inactive) |
| O=c1[nH]cc(F)c(=O)[nH]1 | 9.83% (inactive) |
| Nc1c2c(nc3ccccc13)CCCC2 | 48.7% (inactive) |
| CC(C)C(=O)Nc1ccc([N+](=O)[O-])c(C(F)(F)F)c1 | -5.7% (inactive) |

Target: Glucocorticoid receptor (Homo sapiens) (UniProt P04150)
Sequence (P04150 whole entry, looked up): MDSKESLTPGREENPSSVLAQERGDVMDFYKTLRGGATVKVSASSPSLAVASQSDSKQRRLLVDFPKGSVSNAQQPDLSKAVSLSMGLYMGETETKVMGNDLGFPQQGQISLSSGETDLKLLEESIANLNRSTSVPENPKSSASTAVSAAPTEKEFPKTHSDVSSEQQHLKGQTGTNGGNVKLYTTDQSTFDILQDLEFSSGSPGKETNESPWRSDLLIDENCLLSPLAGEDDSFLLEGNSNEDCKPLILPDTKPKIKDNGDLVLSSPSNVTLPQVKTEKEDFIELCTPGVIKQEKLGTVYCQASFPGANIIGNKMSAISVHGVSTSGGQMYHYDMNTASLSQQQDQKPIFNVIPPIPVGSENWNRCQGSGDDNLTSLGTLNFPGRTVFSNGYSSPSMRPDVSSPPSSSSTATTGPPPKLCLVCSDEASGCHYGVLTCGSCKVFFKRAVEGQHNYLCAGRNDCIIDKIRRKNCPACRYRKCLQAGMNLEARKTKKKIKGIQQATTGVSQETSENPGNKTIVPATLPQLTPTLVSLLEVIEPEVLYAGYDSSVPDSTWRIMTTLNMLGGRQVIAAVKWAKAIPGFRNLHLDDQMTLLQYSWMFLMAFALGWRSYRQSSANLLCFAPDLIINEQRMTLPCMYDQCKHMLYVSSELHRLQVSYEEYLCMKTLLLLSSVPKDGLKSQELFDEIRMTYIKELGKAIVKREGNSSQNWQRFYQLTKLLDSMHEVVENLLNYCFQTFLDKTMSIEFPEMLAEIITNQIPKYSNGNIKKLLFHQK
Test: qHTS assay for small molecule agonists of glucocorticoid receptor signaling (AID 588532; active = well fitted curve in the direction sought with a large enough effect in the signal ratio, with a control signal flat; the % refers to the signal ratio;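 note: 100% = dexamethasone at 0.1 µM and 0% = DMSO only wells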)
Details: HeLa MMTV-bla, beta-lactamase ratio, agonist, 18 h; stronger effect = higher value; percent of dexamethasone control, DMSO zero
How it was run: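 MMTV-bla HeLa beta-lactamase reporter cells in 1% charcoal/dextran FBS medium, compounds up to 92 uM for 18 h at 37 C, CCF4 readout; normalized to 0.1 uM dexamethasone (100%), EC50 and efficacy from Hill fits.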

| SMILES | activation |
| --- | --- |
| Clc1ccc(C(c2ccccc2Cl)C(Cl)Cl)cc1 (stereo not drawn) | -3.98% (inactive) |
| CN(C)CCOC(c1ccccc1)c1ccccc1 | -3.72% (inactive) |
| O=C(Nc1ccc([N+](=O)[O-])cc1Cl)c1cc(Cl)ccc1O | -5.17% (inactive) |
| CC(C)NCC(O)c1ccc(O)c(O)c1 (stereo not drawn) | -1.74% (inactive) |
| CC#C[C@]1(O)CC[C@H]2[C@@H]3CCC4=CC(=O)CCC4=C3[C@@H](c3ccc(N(C)C)cc3)C[C@@]21C | -13.5% (inactive) |

Target: Glucocorticoid receptor (Homo sapiens) (UniProt P04150)
Test: qHTS assay for small molecule antagonists of glucocorticoid receptor signaling (AID 588533; active = well fitted inhibition curve with a large enough effect in the signal ratio, with a control signal flat, not every such curve was filed as active; the % refers to the signal ratio; note: potency is the fitted concentration of half-maximal effect; for activity change, negative = inhibition: % is set by controls: 0 for no effect and ±100 for the full control effect)
Details: HeLa MMTV-bla, GRE beta-lactamase ratio, antagonist mode, 18 h; series mostly up to 76.8 µM; activity change, negative = inhibition: at the top concentration
How it was run: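 Antagonist-mode qHTS: compound titrations added to GRE-bla HeLa cells, then dexamethasone 2 nM final; 18 h, 37 C. CCF4 FRET fluorescence normalized to dexamethasone and DMSO; IC50 from Hill fit.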

| SMILES | activity change, negative = inhibition | Potency |
| --- | --- | --- |
| CC(COc1ccccc1)N(CCCl)Cc1ccccc1 (stereo not drawn) | -3.46% (inactive) |  |
| CN(C)CCOC(c1ccccc1)c1ccccc1 | -0.736% (inactive) |  |
| O=c1[nH]cc(F)c(=O)[nH]1 | 0.366% (inactive) |  |
| CC(C)NCC(O)c1ccc(O)c(O)c1 (stereo not drawn) |  | inactive |
| O=C(c1ccc(OCCN2CCCCC2)cc1)c1c(-c2ccc(O)cc2)sc2cc(O)ccc12 |  | 39.8 µM (active) |

Tested on: not listed separately
Test: qHTS assay for small molecule antagonists of peroxisome proliferator-activated receptor delta signaling (AID 588535; active = well fitted inhibition curve with a large enough effect in the signal ratio, with a control signal flat, not every such curve was filed as active; the % refers to the signal ratio;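 for max response: cells co-treated with a PPAR-delta agonist as stimulator during compound exposure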)
Details: HEK293T PPARd-UAS-bla, beta-lactamase FRET ratio, 18 h; 460 nm channel
How it was run: (§1)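 Fluorescence from CCF4-loaded GeneBLAzer PPAR-delta-UAS-bla HEK293T cells (2 hrs RT loading) quantified reporter inhibition after an 18 hr, 37 C compound exposure across a titration.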

| SMILES | max response |
| --- | --- |
| Clc1ccc(C(c2ccccc2Cl)C(Cl)Cl)cc1 (stereo not drawn) | -16.9% |
| C[C@](N)(Cc1ccc(O)c(O)c1)C(=O)O | -4.18% |
| CC(C)NCC(O)c1ccc(O)c(O)c1 (stereo not drawn) | 4.84% and 9.19% |

Target: Peroxisome proliferator-activated receptor delta (Homo sapiens) (UniProt Q03181)
Sequence (Q03181 whole entry, looked up): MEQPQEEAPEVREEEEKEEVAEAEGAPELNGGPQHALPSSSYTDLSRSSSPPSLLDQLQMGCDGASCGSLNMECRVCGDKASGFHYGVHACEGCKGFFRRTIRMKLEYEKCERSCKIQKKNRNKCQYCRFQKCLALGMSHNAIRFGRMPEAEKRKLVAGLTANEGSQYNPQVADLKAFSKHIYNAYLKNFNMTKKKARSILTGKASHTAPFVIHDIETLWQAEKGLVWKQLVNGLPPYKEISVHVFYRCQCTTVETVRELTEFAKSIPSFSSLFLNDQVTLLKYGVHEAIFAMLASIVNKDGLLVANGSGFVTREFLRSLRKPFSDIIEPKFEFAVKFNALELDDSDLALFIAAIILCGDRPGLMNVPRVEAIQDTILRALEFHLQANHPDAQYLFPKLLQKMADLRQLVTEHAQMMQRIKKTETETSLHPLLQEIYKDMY
Test: as above
Details: HEK293T PPARd-UAS-bla, beta-lactamase FRET ratio, 18 h; series mostly up to 76.7 µM; activity change, negative = inhibition: at the top concentration
How it was run: as §1

| SMILES | activity change, negative = inhibition | outcome |
| --- | --- | --- |
| Clc1ccc(C(c2ccccc2Cl)C(Cl)Cl)cc1 (stereo not drawn) | -9.99% (inactive) |  |
| C[C@](N)(Cc1ccc(O)c(O)c1)C(=O)O | -7.73% (inactive) |  |
| CC(C)NCC(O)c1ccc(O)c(O)c1 (stereo not drawn) |  | inactive |

Target: Peroxisome proliferator-activated receptor gamma (Homo sapiens) (UniProt P37231)
Sequence (P37231 whole entry, looked up): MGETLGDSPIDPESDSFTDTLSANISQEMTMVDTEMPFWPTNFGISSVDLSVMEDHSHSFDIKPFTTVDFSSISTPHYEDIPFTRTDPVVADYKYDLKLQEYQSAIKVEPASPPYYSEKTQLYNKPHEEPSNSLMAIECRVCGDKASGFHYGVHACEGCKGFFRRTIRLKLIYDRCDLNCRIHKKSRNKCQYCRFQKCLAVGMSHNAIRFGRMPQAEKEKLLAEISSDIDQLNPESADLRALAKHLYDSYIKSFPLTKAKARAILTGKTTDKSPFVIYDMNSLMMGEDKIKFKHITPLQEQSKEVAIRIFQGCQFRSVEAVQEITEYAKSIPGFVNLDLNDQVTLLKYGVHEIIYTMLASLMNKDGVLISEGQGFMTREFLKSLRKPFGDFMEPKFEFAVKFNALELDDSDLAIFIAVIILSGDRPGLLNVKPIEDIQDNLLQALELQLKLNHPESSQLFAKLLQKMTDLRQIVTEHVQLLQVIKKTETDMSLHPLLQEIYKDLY
Test: qHTS assay for small molecule agonists of peroxisome proliferator-activated receptor gamma signaling (AID 588536; active = well fitted curve in the direction sought with a large enough effect in the signal ratio, with a control signal flat, not every such curve was filed as active; the % refers to the signal ratio;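 note: 0% = DMSO basal wells and 100% = rosiglitazone at 2 µM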)
Details: HEK293 PPARg-UAS-bla, beta-lactamase ratio, 16 h, percent of rosiglitazone response, DMSO as zero; series mostly up to 76.7 µM; activation: at the top concentration
How it was run: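 Beta-lactamase reporter read-out: CCF4 fluorescence (ex 405, em 460/530 nm) after 2 h at RT. HEK293 GeneBLAzer cells were treated for 16 h at 37 C. Hill fits gave EC50 and efficacy versus 2 uM rosiglitazone (100%) and DMSO (0%).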

| SMILES | activation | outcome |
| --- | --- | --- |
| CC(COc1ccccc1)N(CCCl)Cc1ccccc1 (stereo not drawn) | -12.5% (inactive) |  |
| Nc1c2c(nc3ccccc13)CCCC2 | 2.59% (inactive) |  |
| C[C@](N)(Cc1ccc(O)c(O)c1)C(=O)O | -7.6% (inactive) |  |
| CC(C)NCC(O)c1ccc(O)c(O)c1 (stereo not drawn) |  | inactive |
| CC(C)C(=O)Nc1ccc([N+](=O)[O-])c(C(F)(F)F)c1 |  | inactive |

Target: Peroxisome proliferator-activated receptor gamma (Homo sapiens) (UniProt P37231)
Test: qHTS assay for small molecule antagonists of peroxisome proliferator-activated receptor gamma signaling (AID 588537; active = well fitted inhibition curve with a large enough effect in the signal ratio, with a control signal flat, not every such curve was filed as active; the % refers to the signal ratio; note: potency is the fitted concentration of half-maximal effect;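 for activity, negative = inhibition: reporter cells co-stimulated with 50 nM rosiglitazone agonist during compound treatment; % of control where 0% means no effect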)
Details: HEK293 PPARg-UAS-bla, beta-lactamase ratio, antagonist mode; series mostly up to 76.8 µM; activity, negative = inhibition: at the top concentration
How it was run: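 Fluorescence at 460 and 530 nm (405 nm excitation) reported beta-lactamase cleavage of CCF4 after 2 h room-temperature loading. HEK293 reporter cells in 1% charcoal/dextran-treated FBS had received compound and rosiglitazone for 16 h.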

| SMILES | activity, negative = inhibition | Potency |
| --- | --- | --- |
| C[C@](N)(Cc1ccc(O)c(O)c1)C(=O)O | 0.379% (inactive) |  |
| CC(C)NCC(O)c1ccc(O)c(O)c1 (stereo not drawn) | 8.69% (inactive) |  |
| CC(C)C(=O)Nc1ccc([N+](=O)[O-])c(C(F)(F)F)c1 | 2.59% (inactive) |  |
| O=C(c1ccc(OCCN2CCCCC2)cc1)c1c(-c2ccc(O)cc2)sc2cc(O)ccc12 |  | 39.8 µM (active) |

Target: Vitamin D3 receptor (Homo sapiens) (UniProt P11473)
Sequence (P11473 whole entry, looked up): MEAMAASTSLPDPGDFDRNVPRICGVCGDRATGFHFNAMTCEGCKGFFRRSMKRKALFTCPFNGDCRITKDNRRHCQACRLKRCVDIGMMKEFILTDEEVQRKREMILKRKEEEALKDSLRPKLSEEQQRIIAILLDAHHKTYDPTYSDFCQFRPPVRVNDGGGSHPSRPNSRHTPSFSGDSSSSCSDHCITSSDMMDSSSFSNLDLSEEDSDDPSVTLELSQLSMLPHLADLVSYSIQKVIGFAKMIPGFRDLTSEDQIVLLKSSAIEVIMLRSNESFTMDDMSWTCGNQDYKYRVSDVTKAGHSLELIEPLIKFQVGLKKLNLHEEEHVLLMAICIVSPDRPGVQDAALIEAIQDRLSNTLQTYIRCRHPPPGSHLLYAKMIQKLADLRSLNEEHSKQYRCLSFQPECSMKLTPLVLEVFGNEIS
Test: qHTS assay for small molecule antagonists of vitamin D receptor signaling (AID 588541);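 note: receptor activated by calcitriol during compound treatment; % is set by controls: 0 for no effect and ±100 for the full control effect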
Details: HEK293T VDR-UAS-bla, beta-lactamase ratio, antagonist mode; series mostly up to 76.7 µM; activity change, negative = inhibition: at the top concentration
How it was run: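 VDR-UAS-bla HEK293T cells in 2% charcoal-stripped FBS were stimulated with 1-alpha,25-dihydroxyvitamin D3 (3 nM final) plus compound for 16 h at 37 C. The beta-lactamase CCF4 readout was normalized to 50 nM agonist and DMSO, and Hill fits gave IC50.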

| SMILES | outcome | activity change, negative = inhibition |
| --- | --- | --- |
| CC(COc1ccccc1)N(CCCl)Cc1ccccc1 (stereo not drawn) | inactive |  |
| O=c1[nH]cc(F)c(=O)[nH]1 |  | 6.84% (inactive) |
| C[C@](N)(Cc1ccc(O)c(O)c1)C(=O)O |  | 0.338% (inactive) |
| CC(C)NCC(O)c1ccc(O)c(O)c1 (stereo not drawn) | inactive |  |

Target: Vitamin D3 receptor (Homo sapiens) (UniProt P11473)
Test: qHTS assay for small molecule agonists of vitamin D receptor signaling (AID 588543);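 note: 0% = DMSO basal and 100% = reference agonist control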
Details: HEK293T VDR-UAS-bla, beta-lactamase ratio, 16 h; series mostly up to 76.8 µM; activation: at the top concentration
How it was run: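 VDR-UAS-bla HEK293T cells, 2000/well, 2% charcoal-stripped FBS; compound titration 16 h at 37 C; CCF4 beta-lactamase ratio read. Normalized to 50 nM 1-alpha,25-dihydroxyvitamin D3 (100%) and DMSO; Hill fit gives EC50, efficacy.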

| SMILES | outcome | activation |
| --- | --- | --- |
| CC(COc1ccccc1)N(CCCl)Cc1ccccc1 (stereo not drawn) | inactive |  |
| O=c1[nH]cc(F)c(=O)[nH]1 |  | -2.08% (inactive) |
| C[C@](N)(Cc1ccc(O)c(O)c1)C(=O)O |  | 2.13% (inactive) |
| CC(C)NCC(O)c1ccc(O)c(O)c1 (stereo not drawn) | inactive |  |
| O=C(c1ccc(OCCN2CCCCC2)cc1)c1c(-c2ccc(O)cc2)sc2cc(O)ccc12 |  | -8.3% (inactive) |

Tested on: not listed separately
Test: qHTS assay for small molecule agonists of retinoid X receptor alpha signaling (AID 588544);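 for activation: 0% = DMSO basal wells and 100% = reference agonist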
Details: HEK293T RXRa-UAS-bla, beta-lactamase reporter, 18 h; 530 nm emission

| SMILES | max response |
| --- | --- |
| CC(COc1ccccc1)N(CCCl)Cc1ccccc1 (stereo not drawn) | 23% and 19% |
| O=c1[nH]cc(F)c(=O)[nH]1 | -12.4% |
| C[C@](N)(Cc1ccc(O)c(O)c1)C(=O)O | -1.09% |
| CC(C)NCC(O)c1ccc(O)c(O)c1 (stereo not drawn) | -7.52% and -0.93% |

Target: Retinoic acid receptor RXR-alpha (Homo sapiens) (UniProt P19793)
Sequence (P19793 whole entry, looked up): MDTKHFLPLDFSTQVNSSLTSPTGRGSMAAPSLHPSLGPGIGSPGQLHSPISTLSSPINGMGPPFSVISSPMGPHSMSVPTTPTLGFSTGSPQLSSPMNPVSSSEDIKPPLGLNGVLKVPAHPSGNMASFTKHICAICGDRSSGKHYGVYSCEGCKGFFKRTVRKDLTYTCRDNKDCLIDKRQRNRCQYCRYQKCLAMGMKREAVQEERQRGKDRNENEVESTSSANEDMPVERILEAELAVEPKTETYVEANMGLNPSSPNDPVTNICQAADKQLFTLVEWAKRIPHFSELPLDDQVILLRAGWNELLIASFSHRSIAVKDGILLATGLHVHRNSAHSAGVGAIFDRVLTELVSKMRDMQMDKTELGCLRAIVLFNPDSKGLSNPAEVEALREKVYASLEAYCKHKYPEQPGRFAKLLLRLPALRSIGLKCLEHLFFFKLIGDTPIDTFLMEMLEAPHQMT
Test: as above
Details: HEK293T RXRa-UAS-bla, beta-lactamase reporter, 18 h; series mostly up to 76.7 µM; activation: at the top concentration

| SMILES | outcome | activation |
| --- | --- | --- |
| CC(COc1ccccc1)N(CCCl)Cc1ccccc1 (stereo not drawn) | inactive |  |
| O=c1[nH]cc(F)c(=O)[nH]1 |  | 18.9% (inactive) |
| C[C@](N)(Cc1ccc(O)c(O)c1)C(=O)O |  | 3.55% (inactive) |
| CC(C)NCC(O)c1ccc(O)c(O)c1 (stereo not drawn) | inactive |  |

Target: Thyroid hormone receptor beta (Homo sapiens) (UniProt P10828)
Sequence (P10828 whole entry, looked up): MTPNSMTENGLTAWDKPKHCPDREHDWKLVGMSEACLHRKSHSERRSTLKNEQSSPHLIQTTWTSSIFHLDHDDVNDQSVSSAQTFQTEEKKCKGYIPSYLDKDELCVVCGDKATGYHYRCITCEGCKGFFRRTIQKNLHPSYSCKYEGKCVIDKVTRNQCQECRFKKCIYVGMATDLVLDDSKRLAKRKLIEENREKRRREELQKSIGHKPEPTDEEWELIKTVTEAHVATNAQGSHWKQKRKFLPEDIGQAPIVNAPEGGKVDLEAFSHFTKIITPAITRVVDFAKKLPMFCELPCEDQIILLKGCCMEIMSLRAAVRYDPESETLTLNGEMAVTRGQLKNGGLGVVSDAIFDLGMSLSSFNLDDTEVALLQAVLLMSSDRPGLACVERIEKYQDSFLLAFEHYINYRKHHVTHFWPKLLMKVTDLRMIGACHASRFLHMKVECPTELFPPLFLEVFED
Test: qHTS assay for small molecule agonists of thyroid hormone receptor beta signaling (AID 588545);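 note: 0% = DMSO only and 100% = 10 nM T3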
Details: TR-UAS-bla GripTite HEK 293, beta-lactamase ratio, agonist mode, 18 h, percent of T3 response, DMSO as zero; series mostly up to 76.7 µM; activation: at the top concentration
How it was run: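 Efficacy and EC50 values derive from Hill fits of qHTS titration data, normalized to 10 nM T3 and DMSO-only wells. HEK 293 reporter cells were stimulated for 18 hrs at 37 C, with beta-lactamase activity measured by CCF4 fluorescence.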

| SMILES | outcome | activation |
| --- | --- | --- |
| CC(COc1ccccc1)N(CCCl)Cc1ccccc1 (stereo not drawn) | inactive |  |
| Clc1ccc(C(c2ccccc2Cl)C(Cl)Cl)cc1 (stereo not drawn) |  | -5.29% (inactive) |
| O=C(Nc1ccc([N+](=O)[O-])cc1Cl)c1cc(Cl)ccc1O |  | -19.5% (inactive) |
| Nc1c2c(nc3ccccc13)CCCC2 |  | -18.8% (inactive) |
| C[C@](N)(Cc1ccc(O)c(O)c1)C(=O)O |  | 1.06% (inactive) |
| CC(C)NCC(O)c1ccc(O)c(O)c1 (stereo not drawn) | inactive |  |
| CC#C[C@]1(O)CC[C@H]2[C@@H]3CCC4=CC(=O)CCC4=C3[C@@H](c3ccc(N(C)C)cc3)C[C@@]21C |  | 0.733% (inactive) |
| CC(C)C(=O)Nc1ccc([N+](=O)[O-])c(C(F)(F)F)c1 | inactive |  |
